# Experimental data as given in ChEMBL document CHEMBL1961873, “Compounds: GSK PKIS; Assays: Nanosyn kinase panel” (2012).
# Where “and” joins values, the source holds several entries; their conditions need not be identical. Equal entries are not always repeated.
# Assays:
# [1] = molecular target: T1, Inhibitor of nuclear factor kappa-B kinase subunit epsilon (Homo sapiens) (UniProt Q14164); details: at 1 µM;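 further: reported values are averaged percent inhibition figures against human IKKε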
# T1 sequence (whole entry): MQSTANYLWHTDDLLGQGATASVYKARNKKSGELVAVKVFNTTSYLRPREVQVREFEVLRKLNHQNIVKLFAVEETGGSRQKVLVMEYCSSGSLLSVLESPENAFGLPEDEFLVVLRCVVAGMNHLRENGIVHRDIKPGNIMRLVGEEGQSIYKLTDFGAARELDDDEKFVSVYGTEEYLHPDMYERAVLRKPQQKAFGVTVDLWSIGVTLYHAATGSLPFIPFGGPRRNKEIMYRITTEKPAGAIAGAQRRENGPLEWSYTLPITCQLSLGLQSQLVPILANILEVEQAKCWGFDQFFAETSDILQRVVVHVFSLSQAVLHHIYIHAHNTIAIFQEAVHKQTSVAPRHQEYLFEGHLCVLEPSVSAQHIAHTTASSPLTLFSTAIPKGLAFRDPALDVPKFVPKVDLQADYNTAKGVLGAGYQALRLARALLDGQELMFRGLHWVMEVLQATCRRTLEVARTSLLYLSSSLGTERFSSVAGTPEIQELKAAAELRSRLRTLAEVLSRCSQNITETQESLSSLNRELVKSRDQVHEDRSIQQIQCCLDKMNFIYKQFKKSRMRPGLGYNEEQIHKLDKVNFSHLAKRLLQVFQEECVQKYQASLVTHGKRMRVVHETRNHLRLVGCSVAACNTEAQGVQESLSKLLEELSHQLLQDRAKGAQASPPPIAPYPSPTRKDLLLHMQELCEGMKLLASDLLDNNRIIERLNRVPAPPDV
# [2] = molecular target: T2, Serine/threonine-protein kinase Nek1 (Homo sapiens) (UniProt Q96PY6); details: at 0.1 µM
# T2 sequence (whole entry): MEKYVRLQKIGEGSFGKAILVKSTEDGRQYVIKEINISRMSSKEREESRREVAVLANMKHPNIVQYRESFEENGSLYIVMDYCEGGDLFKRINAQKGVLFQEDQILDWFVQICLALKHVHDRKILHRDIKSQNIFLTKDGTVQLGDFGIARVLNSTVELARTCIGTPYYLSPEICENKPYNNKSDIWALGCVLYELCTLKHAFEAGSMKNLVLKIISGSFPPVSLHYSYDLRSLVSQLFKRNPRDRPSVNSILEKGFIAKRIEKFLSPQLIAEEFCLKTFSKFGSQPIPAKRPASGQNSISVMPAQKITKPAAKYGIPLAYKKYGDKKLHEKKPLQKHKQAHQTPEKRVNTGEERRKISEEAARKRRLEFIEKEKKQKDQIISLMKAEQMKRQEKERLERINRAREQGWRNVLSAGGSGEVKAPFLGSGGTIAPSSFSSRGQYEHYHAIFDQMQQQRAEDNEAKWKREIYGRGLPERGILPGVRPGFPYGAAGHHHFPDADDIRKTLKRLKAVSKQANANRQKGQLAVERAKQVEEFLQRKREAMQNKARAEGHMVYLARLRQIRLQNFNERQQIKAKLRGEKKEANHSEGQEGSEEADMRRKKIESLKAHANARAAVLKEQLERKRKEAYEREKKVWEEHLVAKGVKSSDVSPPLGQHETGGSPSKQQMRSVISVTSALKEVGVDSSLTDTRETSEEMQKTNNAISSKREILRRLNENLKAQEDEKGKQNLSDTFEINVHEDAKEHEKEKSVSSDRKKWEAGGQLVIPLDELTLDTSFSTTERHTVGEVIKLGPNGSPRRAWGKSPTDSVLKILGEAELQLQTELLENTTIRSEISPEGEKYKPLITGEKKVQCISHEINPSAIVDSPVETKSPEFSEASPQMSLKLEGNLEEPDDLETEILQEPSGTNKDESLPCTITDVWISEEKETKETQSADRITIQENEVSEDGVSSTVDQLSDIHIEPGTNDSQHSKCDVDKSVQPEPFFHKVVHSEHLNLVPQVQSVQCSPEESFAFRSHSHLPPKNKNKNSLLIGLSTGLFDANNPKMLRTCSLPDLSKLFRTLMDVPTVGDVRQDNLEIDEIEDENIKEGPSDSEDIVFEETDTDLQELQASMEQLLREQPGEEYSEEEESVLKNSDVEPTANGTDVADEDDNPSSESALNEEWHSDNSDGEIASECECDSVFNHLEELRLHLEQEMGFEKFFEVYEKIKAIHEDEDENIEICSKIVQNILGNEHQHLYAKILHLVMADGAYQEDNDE
# [3] = molecular target: T2, Serine/threonine-protein kinase Nek1 (Homo sapiens); details: at 1 µM
# [4] = molecular target: T3, Serine/threonine-protein kinase Nek2 (Homo sapiens) (UniProt P51955); details: at 0.1 µM
# T3 sequence (whole entry): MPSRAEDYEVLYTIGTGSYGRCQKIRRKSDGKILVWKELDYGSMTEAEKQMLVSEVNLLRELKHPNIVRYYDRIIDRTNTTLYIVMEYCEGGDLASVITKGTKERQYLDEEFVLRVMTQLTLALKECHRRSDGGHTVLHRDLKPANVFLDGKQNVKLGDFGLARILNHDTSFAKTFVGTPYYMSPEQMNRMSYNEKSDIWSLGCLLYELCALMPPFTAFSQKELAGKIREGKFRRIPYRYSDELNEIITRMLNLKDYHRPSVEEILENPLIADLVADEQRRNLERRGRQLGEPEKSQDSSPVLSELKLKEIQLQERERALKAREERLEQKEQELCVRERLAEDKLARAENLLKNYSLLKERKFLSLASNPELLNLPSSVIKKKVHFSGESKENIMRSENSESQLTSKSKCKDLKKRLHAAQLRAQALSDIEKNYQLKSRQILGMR
# [5] = molecular target: T3, Serine/threonine-protein kinase Nek2 (Homo sapiens); details: at 1 µM
# [6] = molecular target: Serine/threonine-protein kinase Nek6 (Homo sapiens) (UniProt Q9HC98); details: at 0.1 µM
# Chain of Serine/threonine-protein kinase Nek6 (Homo sapiens) (Q9HC98 whole entry): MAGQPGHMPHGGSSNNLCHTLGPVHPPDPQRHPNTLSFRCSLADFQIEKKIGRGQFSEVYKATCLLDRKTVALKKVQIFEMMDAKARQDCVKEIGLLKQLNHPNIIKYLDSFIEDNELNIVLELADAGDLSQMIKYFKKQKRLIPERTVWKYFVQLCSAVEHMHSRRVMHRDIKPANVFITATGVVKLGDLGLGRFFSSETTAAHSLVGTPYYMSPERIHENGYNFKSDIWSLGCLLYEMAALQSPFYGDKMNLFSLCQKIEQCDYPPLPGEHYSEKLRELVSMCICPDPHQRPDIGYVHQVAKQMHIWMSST
# [7] = molecular target: Serine/threonine-protein kinase Nek6 (Homo sapiens) (UniProt Q9HC98); details: at 1 µM
# [8] = molecular target: Serine/threonine-protein kinase Nek7 (Homo sapiens) (UniProt Q8TDX7); details: at 0.1 µM
# Chain of Serine/threonine-protein kinase Nek7 (Homo sapiens) (Q8TDX7 whole entry, looked up): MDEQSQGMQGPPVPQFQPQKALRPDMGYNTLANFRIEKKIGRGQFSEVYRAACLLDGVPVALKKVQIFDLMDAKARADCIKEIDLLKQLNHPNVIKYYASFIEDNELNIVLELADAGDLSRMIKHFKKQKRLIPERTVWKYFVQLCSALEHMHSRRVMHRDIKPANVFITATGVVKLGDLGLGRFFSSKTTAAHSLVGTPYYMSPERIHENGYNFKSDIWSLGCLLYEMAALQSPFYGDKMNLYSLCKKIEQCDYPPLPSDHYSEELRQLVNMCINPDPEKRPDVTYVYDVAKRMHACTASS
# [9] = molecular target: Serine/threonine-protein kinase Nek7 (Homo sapiens) (UniProt Q8TDX7); details: at 1 µM
# [10] = molecular target: T4, Serine/threonine-protein kinase Nek9 (Homo sapiens) (UniProt Q8TD19); details: at 0.1 µM;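 further: reported value is the mean percent inhibition of NEK9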
# T4 sequence (whole entry): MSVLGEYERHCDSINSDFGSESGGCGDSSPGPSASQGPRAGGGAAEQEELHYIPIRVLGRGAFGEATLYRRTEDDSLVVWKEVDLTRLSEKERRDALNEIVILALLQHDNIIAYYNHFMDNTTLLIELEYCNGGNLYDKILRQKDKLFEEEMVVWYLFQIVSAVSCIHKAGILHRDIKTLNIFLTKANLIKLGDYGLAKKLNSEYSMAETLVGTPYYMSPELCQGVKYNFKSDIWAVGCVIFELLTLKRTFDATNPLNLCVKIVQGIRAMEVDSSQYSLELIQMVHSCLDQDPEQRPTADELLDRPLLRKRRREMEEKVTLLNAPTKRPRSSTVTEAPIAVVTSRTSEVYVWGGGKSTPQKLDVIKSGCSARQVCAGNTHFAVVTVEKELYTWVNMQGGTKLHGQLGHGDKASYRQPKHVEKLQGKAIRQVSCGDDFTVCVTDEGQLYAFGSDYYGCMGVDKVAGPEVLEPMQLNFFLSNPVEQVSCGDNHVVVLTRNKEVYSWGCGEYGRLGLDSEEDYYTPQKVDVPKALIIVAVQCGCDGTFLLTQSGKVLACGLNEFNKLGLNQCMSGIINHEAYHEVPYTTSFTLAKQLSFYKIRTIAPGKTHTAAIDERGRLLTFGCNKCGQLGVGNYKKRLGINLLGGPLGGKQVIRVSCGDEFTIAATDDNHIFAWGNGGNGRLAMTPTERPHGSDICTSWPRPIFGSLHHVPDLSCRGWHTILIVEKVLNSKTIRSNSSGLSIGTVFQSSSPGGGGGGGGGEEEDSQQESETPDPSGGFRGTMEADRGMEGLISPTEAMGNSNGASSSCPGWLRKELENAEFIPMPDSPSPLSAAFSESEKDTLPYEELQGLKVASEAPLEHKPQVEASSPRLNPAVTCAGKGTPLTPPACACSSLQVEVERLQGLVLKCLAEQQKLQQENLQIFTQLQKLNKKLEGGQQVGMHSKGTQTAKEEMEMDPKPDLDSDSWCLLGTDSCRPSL
SMILES,inhibition [1],inhibition [2],inhibition [3],inhibition [4],inhibition [5],inhibition [6],inhibition [7],inhibition [8],inhibition [9],inhibition [10]
COc1ccccc1-c1cc(/C=C2\C(=O)Nc3ncc(Br)cc32)cc(Br)c1O,12.5%,2.67%,0.39%,6.8%,6.16%,3.44%,0.04%,6.5%,3.62%,3.73%
CC1(C)CC(n2cnc(-c3ccc(F)cc3)c2-c2ccnc(N)n2)CC(C)(C)N1,0.72%,0.9%,0.83%,1.02%,2.07%,1.95%,0.37%,3.74%,1.39%,5.35%
NC(=O)c1ccc2c(-c3ccnc(NCCCO)n3)c(-c3ccc(F)cc3)nn2c1,3.59%,2.6%,3.93%,5.07%,6.59%,1.23%,-0.99%,6.38%,4.14%,5.71%
N#Cc1cccc(Nc2ncc(-c3ccccc3)o2)c1,6.35%,1.6%,2.44%,2.51%,0.06%,1.87%,5.4%,2.82%,1.01%,8.32%
CNC(=O)c1ncccc1Nc1nc(Nc2cc3c(cc2OC)CCCN3C(=O)CN(C)C)nc2[nH]ccc12,10.1%,0.87%,2.58%,4.37%,3.89%,2.87%,-0.46%,3.53%,7.42%,5.86%
Cc1cc(O)cc(C)c1/C=C/c1cncc(C(N)=O)c1,91.3%,1.8%,2.95%,3.02%,1.69%,3.18%,1.92%,4.15%,3.89%,5.2%
Nc1nccc(-c2c(-c3ccc(F)cc3)ncn2C2CCNCC2)n1,-3.35% and 1.18%,-2.75% and -0.7%,0.36% and 1.29%,-3.4% and 0.5%,-4.07% and 0.05%,-2.7% and -2.19%,-2.93% and 2.63%,-2.09% and 0.15%,-4.78% and 0.13%,0.73% and -1.84%
COc1cc(N2CCN(C(C)C)CC2)ccc1Nc1nc(Nc2cccc3ncccc23)c2cc[nH]c2n1,0.88%,-0.11%,0.84%,-0.73%,-0.48%,-0.86%,-2.27%,1.54%,-0.41%,4.56%
Fc1cccc(COc2ccc(Nc3ncncc3C#Cc3ccccc3)cc2Cl)c1,8.55%,3.31%,4.09%,5.61%,4.52%,1.91%,3.93%,2.36%,2.64%,10.8%
COc1cccc(-n2ncc3c(N/N=C/c4ccc(C(=O)NCCN(C)C)cc4)ncnc32)c1,-5.84%,2.06%,7.24%,0.16%,1.98%,1.11%,0.35%,3.99%,-1.23%,5.54%
COc1ccc2ncn(-c3cc(O[C@H](C)c4ccccc4C(F)(F)F)c(C(N)=O)s3)c2c1,1.28%,8.29%,43%,0.45%,11.6%,0.31%,-2.42%,1.25%,0.51%,35.9%
Nc1ncnc2occ(-c3ccc(NC(=O)Nc4cc(C(F)(F)F)ccc4F)cc3)c12,11.5% and 1.35%,4.57% and -0.38%,34.7% and 18.1%,1.72% and -2.9%,-2.44% and -3.79%,2.68% and -0.01%,-0.68% and -1.16%,2.87% and -5.06%,-8.19% and -5.1%,5.05% and 5.01%
CNC(=O)c1sc(-n2cnc3cc(OC)c(OC)cc32)cc1OCc1ccccc1C(F)(F)F,5.28%,1.76%,2.01%,3.26%,4.32%,1.25%,1.86%,1.64%,-2.15%,7.04%
COC(=O)Nc1nc2cc(Oc3ccc(NC(=O)Nc4ccccc4)cc3)ccc2[nH]1,5.8%,1.46%,1.92%,3.05%,1.76%,3.54%,0.95%,2.02%,1.72%,4.39%
NS(=O)(=O)c1cccc(N/C=C2\C(=O)Nc3ccccc32)c1,14.5%,2.63%,4.56%,5.64%,4.55%,1.86%,1.95%,6.51%,4.33%,5.97%
